These results are taken from PubChem BioAssay (NCATS).

The structures appear in SMILES notation. Results filed as inconclusive are left out. A call without a number means that no potency is given here. Unmarked numbers belong to inactive results. Calls of active or inactive are those of the source. The call rests on the fitted dose curve; in most records, active means well fitted inhibition curve with a large enough effect; inconclusive means small, poorly fitted or top-dose-only effect; inactive means flat fitted curve, though single readings scatter.

The experiment deals with Aldehyde dehydrogenase, mitochondrial (Homo sapiens) (UniProt P05091). The experiment in a line: qHTS for Inhibitors of the Aldehyde Dehydrogenase Family (ALDH2) Primary screen (AID 2061308). Further: nearly all actives have a fitted effect of over 55% in size. The following applies: ALDH2 enzyme inhibition qHTS, 1536-well; series mostly up to 56 µM. In general terms: qHTS replaces the single test concentration by a dilution series.
With `C[N+]1(C)[C@@H]2CC[C@H]1CC(OC(=O)C(O)c1ccccc1)C2` (stereo not given in full), the Potency entry is “inactive”.
Still for that read-out and setting: the entry for `CC(=O)O[C@@H]1C[C@@]23C[C@@]24CC[C@H](O[C@@H]2OC[C@H](O)[C@H](O)[C@H]2O)C(C)(C)[C@@H]4CC[C@H]3[C@]2(C)[C@@H](O)C34O[C@H](C[C@@H](C)[C@@H]3[C@@]12C)[C@@H](C(C)(C)O)O4` is “inactive”.
`C[C@@H]1O[C@@H](O[C@H]2[C@H](OC(=O)[C@]34CCC(C)(C)C[C@H]3C3=CCC5[C@@]6(C)C[C@H](O)[C@H](O[C@@H]7O[C@H](CO[C@@H]8OC[C@H](O)[C@H](O)[C@H]8O)[C@@H](O)[C@H](O)[C@H]7O)C(C)(C)C6CC[C@@]5(C)[C@]3(C)C[C@H]4O)OC[C@@H](O)[C@@H]2O)[C@H](O)[C@H](O[C@@H]2OC[C@](O)(CO)[C@H]2O)[C@H]1O[C@@H]1OC[C@H](O)[C@H](O[C@@H]2OC[C@@H](O)[C@H](O)[C@H]2O)[C@H]1O` (stereo not given in full): the activity change, negative = inhibition is -4.16% [at 11.2 µM].
On to `Cc1ncc(CCCN(C)C)cc1Nc1ncc2c(n1)-c1ccc(C(F)(F)F)cc1NC(=S)C2`, for which the Potency result was “inactive”.
On to `COC1(CC(C)C)NC(=O)C(O)(Cc2ccccc2)NC1=O` (stereo not given), for which the Potency result is “inactive”.
The same measure, in the same setting: the entry for `CCn1nnnc1NCc1ccc(C(C)C)cc1` is “inactive”; for `CC12CCC3C(C)(C)C(O)CCC3(C)C1Cc1c(oc(C(=O)O)cc1=O)O2` (stereo not given) it is “inactive”; for `Cc1cc(O[C@@H]2O[C@H](COC(=O)CC(=O)O)[C@@H](O)[C@H](O)[C@H]2O)c(C(C)C)cc1O` it is “inactive”.
Same read-out and setting: the entry for `Cc1ccc(OC[C@H](O)[C@H](C)NC(C)C)c2c1CCC2` is “inactive”; for `CC1(C)CC[C@]2(C(=O)O[C@@H]3O[C@H](CO)[C@@H](O)[C@H](O)[C@H]3O)CC[C@]3(C)C(=CCC4[C@@]5(C)CC[C@H](O[C@@H]6O[C@H](C(=O)O)[C@@H](O[C@@H]7O[C@H](CO)[C@@H](O)[C@H](O)[C@H]7O)[C@H](O)[C@H]6O[C@@H]6O[C@H](CO)[C@@H](O)[C@H](O)[C@H]6O)C(C)(C)C5CC[C@]43C)C2C1` (stereo not given in full) it is “inactive”; for `O=C(/C=C/c1ccc(O)cc1)OC[C@]12O[C@H]1[C@@H](O)[C@@H]1C=CO[C@@H](O[C@@H]3O[C@H](CO)[C@@H](O)[C@H](O)[C@H]3O)[C@@H]12` it is “inactive”.
On the same count and under the same terms, the entry for `C/C=C(/C)C(=O)O[C@@H]1C[C@@H](OC(=O)CC(C)C)C2(C)C3C(=O)C=C(C)C2C3C1(C)C` (stereo not given in full) is “inactive”; for `C=C1C(=O)O[C@@H]2C[C@]3(C)[C@@H](CCC(C)=O)[C@@H]3C[C@H]12` it is “inactive”; for `COC(=O)CC(O)C1OC(c2ccccc2)C(O)C1O` (stereo not given) it is “inactive”.
For the molecule `Clc1ccc(CN[C@H]2CCN(c3ncc(Br)cn3)C2)c(Cl)c1`, the Potency entry is “inactive”.
On the same count and under the same terms, the entry for `CC1=CC(=O)CC2C1(O)CCC(C)C21CC(c2ccoc2)OC1=O` (stereo not given) is “inactive”; for `COc1cc(O)c(C(=O)CCc2ccc(O)cc2)c(O[C@@H]2O[C@H](CO)[C@@H](O)[C@H](O)[C@H]2O)c1` it is “inactive”; for `CC(C)c1ccc2c(c1)C(O)CC1C(C)(C(=O)O)CCCC21C` (stereo not given) it is “inactive”.
Same read-out and setting: the result for `O=C(Nc1c(-c2cccs2)nc2ccccn12)c1ccc(Cl)cc1` reads “inactive”.
Regarding `CN(CC1(C)CCCO1)S(=O)(=O)c1ccc(Cl)c(S(N)(=O)=O)c1` (stereo not given), the Potency result is “inactive”.
Still for that read-out and setting: the result for `CC(CCO)CCC1C2(C)CCCC(C)(C)C2CC[C@@]1(C)O` (stereo not given in full) reads “inactive”; that for `CC(C)(O)C1CCC(C)(C2CCC3(C)C4CCC5C(C)(C(=O)OC6OC(CO)C(O)C(O)C6O)C(O)CC(O)C56CC46CCC23C)O1` (stereo not given), “inactive”.
On to `OC[C@H]1O[C@@H](OC(CCCCc2ccc(O)cc2)CCc2ccc(O)cc2)[C@H](O[C@@H]2OC[C@](O)(CO)[C@H]2O)[C@@H](O)[C@@H]1O` (stereo not given in full), for which the Potency entry was “inactive”.
Still for that read-out and setting: the result for `C=C1CC[C@]2(C(=O)O[C@@H]3O[C@H](CO)[C@@H](O)[C@H](O)[C@H]3O)CC[C@]3(C)C(=CCC4[C@@]5(C)C[C@H](O)[C@@H](O[C@@H]6O[C@H](C(=O)O)[C@@H](O)[C@H](O)[C@H]6O)[C@](C)(C=O)C5CC[C@]43C)C2C1` (stereo not given in full) reads “inactive”; that for `CC(=O)OC1CCC2(C)C(CCC3(C)C2CC=C2C4CC(C)(C)CCC4(C)CCC23C)C1(C)C(=O)O` (stereo not given), “inactive”.
Same read-out and setting: the result for `CC(C(=O)O)c1ccc(/C=C2\CCCCC2=O)cc1` (stereo not given) reads “inactive”.
Same read-out and setting: the result for `COc1cc(NC(=O)c2cccc(-n3cc(NC(=O)Nc4cccc(C)c4)cn3)c2)cc(OC)c1OC` reads “inactive”; that for `CCC(=O)N[C@@H]1Cc2ccccc2[C@H](c2ccccc2)C1`, “inactive”.
On to `COC1C(CO)OC(n2cnc3c(=O)[nH]cnc32)C1O` (stereo not given), for which the Potency entry was “inactive”.
Same read-out and setting: the entry for `CC1OC(OC2C(OC3C(O[C@H]4CC[C@@]5(C)C(CC[C@]6(C)C5CC=C5C7CC(C)(C)CC(O)[C@]7(C)CC[C@]56C)C4(C)C)OC(C(=O)O)C(O)C3O)OCC(O)C2O)C(O)C(O)C1O` (stereo not given in full) is “inactive”; for `CC(=O)N1c2ccccc2C2(O)CC3C(=O)NC(CC(C)C)C(=O)N3C12` (stereo not given) it is “inactive”.
The same measure, in the same setting: the result for `C/C=C/C=C/C=C/C(=O)O[C@@H]1C=C(CO)C(O)(C(=O)OC)[C@@]2(C)CCCC(C)(C)C12` (stereo not given in full) reads “inactive”; that for `COC(=O)C1=CO[C@@H](O[C@@H]2O[C@H](CO)[C@@H](O)[C@H](O)[C@H]2O)C2C1CC(O)C2C` (stereo not given in full), “inactive”.
On the same count and under the same terms, the entry for `O=C1NC(Cc2c[nH]c3ccccc23)C(=O)NC1Cc1cnc[nH]1` (stereo not given) is “inactive”.
Turning to `C=C1CCC2C(C)(C)C(O)CCC2(C)C1CCC(C)CCOC(C)=O` (stereo not given), the Potency result is “inactive”.
As for `C1CCC[C@H]2CCCN3CC[C@@H](CCCCCC[C@@H]4CCCN5CC[C@@H](CC1)O[C@@H]45)O[C@@H]23`, the activity change, negative = inhibition was 3.01% [at 0.092 µM].
With `CC(=O)O[C@H]1CC[C@]2(C)[C@H]3CC[C@]4(C)Oc5oc(C)cc(=O)c5C[C@H]4[C@]3(C)CC[C@H]2C1(C)C`, the Potency entry was “inactive”.
As to `C=CC(C)(O)CC[C@H]1C(=C)CCC2[C@](C)(C(=O)O)CCC[C@@]21C` (stereo not given in full), the Potency entry was “inactive”.
On the same count and under the same terms, the entry for `COC(=O)C(CC1(OC(=O)C(C)C)c2ccccc2N2C(=O)C(C)(C)N(O)C21)n1cnc2ccccc2c1=O` (stereo not given) is “inactive”; for `CC1CCC2(C(=O)OC3OC(CO)C(O)C(O)C3O)CCC3(C(=O)O)C(=CCC4C5(C)CCC(OC6OC(C)C(O)C(O)C6O)C(C)(C)C5CCC43C)C2C1C` (stereo not given) it is “inactive”.
